# V-ATPase pHluor – regulators of yeast V-ATPase proton pumping, primary screen, pHLuorin cytosolic pH fluorescence; hit rate 0.37% among 350,000; S. cerevisiae; response, % at 10 µM; in the data active = response mostly above about 7.3%, no sharp cut-off; inactive = mostly below about 5.4%; note: actives read high
# OPRM1-OPRD1 inv – inverse agonists of MOR-DOR heterodimerization, primary screen, cell-based, luminescence; Mu-type opioid receptor (Homo sapiens) + Delta-type opioid receptor (Homo sapiens), …; cell-based MOR-DOR heterodimer luminescence, inverse agonism; inhibition, % at 9.3 µM; hit rate 0.21% among 340,000; in the data active = inhibition above about 22%, passing the limit was not always enough;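 note: 0% = cells with DMSO and 100% = wells without cells with DMSO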
# MIN6 prolif – inducers of MIN6 beta-cell proliferation, primary screen, ATP luminescence, uHTS | AID 2380, 2010 | MIN6 cells proliferation, ATPlite luminescence, 48 h; cells starved in 0.2% serum; 100% = growth in 10% serum | proliferation, % at 10 µM | hit rate 0.29% among 330,000;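 active = compounds whose signal lies at least 3.5 SD above the mean of all wells on their plate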;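 note: 0% = DMSO-treated cells in low-serum medium and 100% = 10% serum control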
# OPRM1-OPRD1 ag – agonists of OPRM1-OPRD1 heterodimerization, primary screen, cell-based, luminescence; Mu-type opioid receptor (Homo sapiens) + Delta-type opioid receptor (Homo sapiens), …; cells; activation, % at 9.3 µM; hit rate 0.3% among 340,000; in the data active = activation above about 18%;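 note: 0% = vehicle-treated cells and 100% = reference agonist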
# HTR5A inv ctr – HTR5A inverse agonists in luminescence cell assay, primary screen, counter-screen for OPRM1-OPRD1 heterodimer inverse agonist project, full-deck HTS | 5-hydroxytryptamine receptor 5A (Homo sapiens), P47898 | HTR5A cell line, inverse agonism | inhibition, % at 9.3 µM | hit rate 0.083% among 340,000 | AID 504634, 2011; in the data active = inhibition mostly above about 23%, no sharp cut-off; inactive = mostly below about 18%;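 note: 0% = cells with DMSO and 100% = no-cell wells with DMSO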
# Target sequence (P47898 whole entry, looked up): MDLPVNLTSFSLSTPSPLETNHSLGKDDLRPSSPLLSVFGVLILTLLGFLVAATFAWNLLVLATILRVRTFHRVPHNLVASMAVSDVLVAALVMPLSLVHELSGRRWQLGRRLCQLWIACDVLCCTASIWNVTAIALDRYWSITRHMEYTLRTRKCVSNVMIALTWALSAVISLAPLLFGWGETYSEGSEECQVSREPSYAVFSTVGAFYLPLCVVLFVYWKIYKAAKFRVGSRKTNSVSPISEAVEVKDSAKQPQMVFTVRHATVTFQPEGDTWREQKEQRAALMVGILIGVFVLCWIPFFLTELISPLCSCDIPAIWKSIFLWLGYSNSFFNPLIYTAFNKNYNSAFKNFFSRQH
# HTR5A ag – HTR5A agonists in luminescence cell assay, primary screen, counter-screen for OPRM1-OPRD1 heterodimer agonist project, full-deck HTS. 5-hydroxytryptamine receptor 5A (Homo sapiens), P47898. cell-based. activation, % at 9.3 µM. hit rate 0.61% among 340,000. AID 504692, 2011; in the data active = activation mostly above about 9.5%, no sharp cut-off; inactive = mostly below about 7.6%;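 note: 0% = cells with vehicle only and 100% = reference agonist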
# V-ATPase pH SP – yeast V-ATPase proton pumping modulators, confirmation, S. cerevisiae, pH-sensitive GFP, second cherry-pick. shares compounds with V-ATPase pHluor. S. cerevisiae pHLuorin cytosolic pH, V-ATPase proton transport. response, % at 10 µM. hit rate 2% among 980; in the data active = response above about 24%;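 note: plate controls were vehicle wells for no effect and positive control wells for full effect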
# Numbers without * were called inactive; . = no result given. This is a sample that favours compounds with a hit; in the whole collection about 1.7% have one here.
SMILES,V-ATPase pHluor,OPRM1-OPRD1 inv,MIN6 prolif,OPRM1-OPRD1 ag,HTR5A inv ctr,HTR5A ag,V-ATPase pH SP
Cc1cc(NC(=O)CSCC(=O)N(c2cccc(Cl)c2)C(C(=O)NC2CCCCC2)c2ccc(O)c(O)c2)no1 (stereo not drawn),-2,8,0,-2,-20,1,.
Cn1c(N2CCN(S(=O)(=O)c3ccc(F)cc3)CC2)nc2ccccc21,2,10,2,-2,17,-1,.
COc1ccc(CNC(=O)CCc2nnc3ccc(NCCCN4CCCC4=O)nn23)cc1,3,-4,-1,1,1,2,.
O=c1nc(Nc2ccc(Br)cc2)sc2ccc([N+](=O)[O-])cc12,7,4,-1,-1,10,-3,.
CCCCC(=O)Nc1nnn(CCC)n1,6,2,-3,0,-16,7,.
CCC(NC(=O)c1ccc(C#CC2(O)CCCCC2)cc1)C(=O)O (stereo not drawn),12*,6,-5,-1,1,0,-1
CN(C(=O)CSc1nc2ccccc2[nH]1)C1CCS(=O)(=O)C1 (stereo not drawn),0,12,0,-3,-12,5,.
C=CCCC1CN(CCCC)S(=O)(=O)c2c(F)cccc2O1 (stereo not drawn),4,-3,.,1,-10,3,.
COCCCn1c(SCC(=O)c2ccccc2)nc2ccccc2c1=O,-2,5,4,-1,2,-1,.
Cc1nonc1C(=O)N/N=C/c1ccncc1,0,-6,-2,1,12,-4,.
CC1(c2ccc(Cl)cc2Cl)NC(=O)N(CC(=O)NCCC2=CCCCC2)C1=O (stereo not drawn),-1,.,.,.,.,.,.
Cc1nc(C)c(-c2ccc(SCc3ccccc3C)nn2)s1,10*,1,-1,0,27,1,2
CC(=O)NC1C(=O)N=C(SCC(=O)Nc2c(C)cccc2C)NC1=O (stereo not drawn),0,15,-1,-3,5,-2,.
CCC/C=C/c1ccc(CN2C(CC(C)C)C(=O)N(Cc3cn(CCC4OCCO4)nn3)CCS2(=O)=O)cc1 (stereo not drawn),9.2*,.,.,.,.,.,-3
O=C(CN1C(=O)c2ccccc2S1(=O)=O)Nc1ncc(Cl)cc1Cl,0,1,-3,0,15,-6,.
COc1ccc(C(=O)CCC(=O)NC2=NCCS2)cc1,2,12,-3,-2,23,2,-3
Cc1cc(C)c(C(=O)COC(=O)C2CCN(c3ccc(C(F)(F)F)cn3)CC2)c(C)c1,8.6*,-17,-4,4,-15,6,0
COc1ccc(N2CCN(C(=O)NCc3ccc(C)cc3)CC2)cc1,.,15,-2,-3,-3,7,.
COc1ccc(CCNC(=O)CSc2nnc(-c3ccccc3)o2)cc1OC,11*,3,0,-1,-5,2,6
CN(Cc1nc(C(c2ccccc2)c2ccccc2)no1)CC1COCCO1 (stereo not drawn),11*,8,0,-2,8,-3,-5
COc1ccccc1-c1cc(C(=O)NCCc2ccccc2)no1,13*,4,-2,-1,-3,0,0
CN1CCN(C(=O)CN(CCc2ccccc2)S(C)(=O)=O)CC1,11*,-2,-4,0,0,-3,1
NNC(=O)CNC(=O)c1cccc(Br)c1,26*,2,0,0,12,1,-6
CCOC(=O)c1[nH]c2c(c1-c1ccccc1)C(=O)CC(c1ccc(OCC)cc1)C2 (stereo not drawn),11*,7,-4,-1,-4,2,-6
C=CCn1c(SCC(=O)Nc2c(C)n(C)n(-c3ccccc3)c2=O)nc2scc(-c3ccccc3)c2c1=O,13*,-1,2,0,-11,-1,1
SMILES,V-ATPase pHluor,OPRM1-OPRD1 inv,MIN6 prolif,OPRM1-OPRD1 ag,HTR5A inv ctr,HTR5A ag,V-ATPase pH SP
O=C(NCCC1=CCCCC1)c1cc2ccccc2oc1=O,10*,4,-3,-1,9,3,3
COc1ccccc1OCC(O)Cn1c(=N)n(Cc2ccccc2)c2ccccc21 (stereo not drawn),-1,-13,-5,2,18,-1,.
CC(C)CC(=O)Nc1ccc(-c2nc3ccccc3c(=O)[nH]2)cc1,2,6,-2,-1,-1,-2,.
Cc1ccc(NS(=O)(=O)c2cccc(C(=O)NNC(=O)c3cccn3C)c2)c(C)c1,-1,2,-2,0,-10,-1,.
Cc1cc(N2C(=O)C(O)=C(C(=O)c3cc4ccccc4o3)C2c2cccc(Cl)c2)no1 (stereo not drawn),5,4,-3,-1,5,-1,.
Cc1cc(=O)oc2cc(NC(=O)c3c(Cl)cnn3C)ccc12,9.2*,-15,-4,3,8,2,1
C[C@@H]1CN([C@H](C)CO)S(=O)(=O)c2ccc(Br)cc2O[C@H]1CN(C)C(=O)C1CC1,-1,.,.,.,.,.,.
O=C(Cc1c(Cl)cccc1Cl)OCC(=O)N1CCOCC1,13*,11,-2,-2,-5,2,3
O=C(NCCCN1CCN(CCCNC(=O)c2ccc(F)cc2)CC1)c1ccc(F)cc1,-1,2,1,0,-31,4,1
Cc1cccc(N(Cc2cc(=O)[nH]c3ccccc23)C(=O)CCl)c1,3,10,-5,-2,-12,3,.
CCOC(=O)Cc1csc(NC(=O)COc2ccccc2)n1,11*,0,-2,0,-27,4,0
Nc1nonc1-n1nnc(C(=O)N/N=C/c2ccc(Br)cc2)c1-c1ccc2c(c1)OCO2,-1,0,1,0,-23,2,.
NC(=O)CSc1nnc(-c2ccc3c(c2)OCO3)o1,5.5*,.,2,.,.,.,1
CC(C)CC1C(=O)N(Cc2cn(CCC3OCCCO3)nn2)CCS(=O)(=O)N1Cc1ccc(-c2ccc(F)cc2)cc1 (stereo not drawn),5.5*,.,.,.,.,.,0
C=CCc1ccc(OCCOCCN(C)C)c(OC)c1,12*,14,0,-2,-7,-2,-1
O=C(NCc1ccc(C(=O)O)cc1)OCc1ccccc1,0,10,-3,-2,-4,1,.
Cc1ccc(SCc2[nH]nc3c2C2(C(=O)Nc4ccc(F)cc42)C(C#N)=C(N)O3)cc1 (stereo not drawn),-4,3,-3,-1,-24,9,.
O=C(NCCNC(=O)c1ccc(F)cc1)c1ccc(F)cc1,0,12,-2,-2,1,3,1
CC(C)C(=O)NCCc1c[nH]c2ccccc12,-1,11,-2,-3,-68,0,.
OC(CCc1cccc(Cl)c1)c1cccs1 (stereo not drawn),-97,-21,-2,4,16,-4,.

# Source: PubChem BioAssay (several laboratories)
